In PMC5540273 (PLoS ONE, 2017):

Columns and labels:
Settings in all cases: concentration: 1 μM, replicates: in singlicate; n = 1
[1] = test system: T1, RSK1(Kin.Dom.1-N-terminal)
T1 construct: gene RPS6KA1

[2] = test system: T2, RSK1(Kin.Dom.2-C-terminal)
T2 construct: gene RPS6KA1

[3] = test system: T3, RSK2(Kin.Dom.1-N-terminal)
T3 construct: gene RPS6KA3

[4] = test system: T4, RSK2(Kin.Dom.2-C-terminal)
T4 construct: gene RPS6KA3

[5] = test system: T5, RSK3(Kin.Dom.1-N-terminal)
T5 construct: gene RPS6KA2

[6] = test system: T6, RSK3(Kin.Dom.2-C-terminal)
T6 construct: gene RPS6KA2

[7] = test system: T7, RSK4(Kin.Dom.1-N-terminal)
T7 construct: gene RPS6KA6

[8] = test system: T8, RSK4(Kin.Dom.2-C-terminal)
T8 construct: gene RPS6KA6

S6K1 = test system: S6K1
SBK1 = test system: SBK1
SGK2 = test system: SGK2
SGK3 = test system: SGK3
SGK = test system: SGK
SIK2 = test system: SIK2
SIK = test system: SIK
SLK = test system: SLK
SNARK = test system: T9, SNARK
T9 construct: gene NUAK2

SNRK = test system: SNRK
SRC = test system: SRC
SRMS = test system: SRMS
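Further: KINOMEscan kinase panel screen.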

| Structure (SMILES) | %Inh [1] [%] | %Inh [2] [%] | %Inh [3] [%] | %Inh [4] [%] | %Inh [5] [%] | %Inh [6] [%] | %Inh [7] [%] | %Inh [8] [%] | %Inh (S6K1) [%] | %Inh (SBK1) [%] | %Inh (SGK2) [%] | %Inh (SGK3) [%] | %Inh (SGK) [%] | %Inh (SIK2) [%] | %Inh (SIK) [%] | %Inh (SLK) [%] | %Inh (SNARK) [%] | %Inh (SNRK) [%] | %Inh (SRC) [%] | %Inh (SRMS) [%] |
| --- | --- | --- | --- | --- | --- | --- | --- | --- | --- | --- | --- | --- | --- | --- | --- | --- | --- | --- | --- | --- |
| Cc1c(Cn2c(C)nn3c(=O)cc(N4CCO[C@H](C)C4)nc23)cccc1C(F)(F)F [GSK2373690] | 49 | 0 | 9 | 0 | 22 | 0 | 0 | 0 | 9 | 28 | 13 | 0 | 26 | 0 | 1 | 18 | 0 | 0 | 1 | 0 |
| Cl.c1ccc(Cn2cnc3cc(Nc4ncnc5ccccc45)ccc32)cc1 [GW272142] | 0 | 0 | 0 | 0 | 0 | 6 | 0 | 5 | 0 | 1 | 0 | 0 | 0 | 0 | 0 | 20 | 0 | 0 | 0 | 0 |
| O=C1NC(=O)C(c2ccccc2)=C1Nc1cccc(O)c1 [SB-390534] | 19 | 0 | 24 | 0 | 0 | 0 | 14 | 7 | 11 | 27 | 9 | 20 | 11 | 0 | 0 | 51 | 16 | 0 | 0 | 17 |
| Cc1cc(Nc2nc(-c3cccc(C)n3)nc3ccccc23)ccn1 [GW872411] | 23 | 0 | 24 | 0 | 0 | 7 | 0 | 0 | 7 | 0 | 0 | 0 | 0 | 23 | 0 | 0 | 0 | 0 | 0 | 13 |
| Cc1nnc(-c2ccc(C)c(-c3ccc(C(=O)O)cc3)c2)o1 [GW608005] | 2 | 2 | 0 | 2 | 3 | 0 | 0 | 2 | 10 | 4 | 0 | 0 | 0 | 0 | 0 | 0 | 5 | 0 | 0 | 0 |
